Measured values published in PubChem BioAssay.
Potency and affinity values are given separately. Calls of active or inactive are those of the source. Cut-off not given; nearly all actives show IC50 up to about 0.91 µM.

biological target: Calcium-dependent protein kinase 4 (Plasmodium falciparum (isolate 3D7)) (UniProt Q8IBS5); test: PfCDPK4 kinase inhibitors, biochemical, TCAMS library (AID 1159588); conditions: recombinant PfCDPK4, Kinase-Glo ATP depletion luminescence
Sequence (Q8IBS5 whole entry, looked up): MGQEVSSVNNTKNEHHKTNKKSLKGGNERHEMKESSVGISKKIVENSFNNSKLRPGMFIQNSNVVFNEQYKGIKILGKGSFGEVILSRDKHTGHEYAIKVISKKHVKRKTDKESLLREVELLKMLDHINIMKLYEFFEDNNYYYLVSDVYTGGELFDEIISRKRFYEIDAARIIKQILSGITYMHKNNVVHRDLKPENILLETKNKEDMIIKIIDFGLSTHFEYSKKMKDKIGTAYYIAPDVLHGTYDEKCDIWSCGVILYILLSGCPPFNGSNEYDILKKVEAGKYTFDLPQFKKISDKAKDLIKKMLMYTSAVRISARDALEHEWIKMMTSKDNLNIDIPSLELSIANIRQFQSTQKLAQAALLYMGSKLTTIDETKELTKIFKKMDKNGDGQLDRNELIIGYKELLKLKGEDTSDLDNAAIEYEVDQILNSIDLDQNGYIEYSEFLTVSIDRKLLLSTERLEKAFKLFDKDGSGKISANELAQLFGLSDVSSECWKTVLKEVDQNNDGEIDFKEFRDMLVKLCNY

outcome, inactive:
O=C(Cc1ccc(-c2ccccc2)cc1)N[C@H]1CCN(Cc2ccc(OCCCN3CCCCC3)cc2)C1
Cc1cc(C)n(-c2nc(Nc3cccc(C(F)(F)F)c3)nc(-n3nc(C)cc3C)n2)n1
O=C(NCc1cccc(F)c1)Nc1cccc(-c2ccc(-c3nc4ccc(F)cc4[nH]3)cc2)c1
NC(=O)C1CCN(Cc2cccc(-c3ccc(-c4nc5ccc(C(F)(F)F)cc5[nH]4)cc3)c2)CC1
CCCC[C@@H](C(=O)NCCc1ccc(Cl)cc1)N1C(=O)CCC1C(=O)Nc1ccc(Cl)c(Cl)c1 (stereo partly specified)
Nc1ncc(-c2ccc(F)cc2)c2ccc(-c3cccc(F)c3)cc12
c1ccc(CCNCc2ccc(-c3cccc(-c4nc5ccccc5[nH]4)c3)cc2)nc1
CCCCN1CCN(CCCCNc2c3ccccc3nc3ccccc23)CC1
CCCCCCN1CCCN(Cc2ccc(C(=O)Nc3ccc(Cl)cc3)cc2)CC1
COc1ccc(-c2cccc(NC(=O)c3ccc(C#N)cc3)c2)cc1CN1CCCN(C)CC1
CCCCCN1CCCC(NS(=O)(=O)c2ccc(C(=O)Nc3ccc(C(F)(F)F)cc3)cc2)C1 (stereo unspecified)
Cc1cc(O)c(CN(C)Cc2ccc(N(C)C)cc2)cc1C(C)C
CNC(=O)CSc1nnc(-c2ccc(C)cc2)c(-c2ccc(C)cc2)n1
Cc1cc(C)c(NC(=O)NC2CCN(CCCCCNC(=O)/C=C/c3ccc(Cl)c(Cl)c3)CC2)c(C)c1
Cn1c(=O)n(C)c2cc(CNCCNc3ccnc4cc(Cl)ccc34)ccc21
CC(OC(=O)c1ccc(C(=O)NCC2CC2)cc1)C(C)(C)C (stereo unspecified)
CCc1c(CCNCCCCCCNCCc2ccc([N+](=O)[O-])cc2)ccc(O)c1O
CS(=O)(=O)c1ccc(CCNCc2ccc(-c3cccc(-c4nc5ccccc5[nH]4)c3)cc2)cc1
CC[C@H](C)CNC(=O)c1cncc(-c2cccc(CNCCCc3ccccc3)c2)c1
Cc1cccc2[nH]c(-c3ccc(-c4cccc(NC(=O)c5ccncc5)c4)cc3)nc12
Cc1cc2nc(/N=C(\N)NC(=O)NC3CCCCC3)nc(C)c2cc1C
CN1CCN(CCCN(Cc2ccc(-c3cccc(CNC4CCCC4)c3)cc2)C(=O)/C=C/c2ccccc2)CC1
CCNc1cc(C(=O)N[C@@H](Cc2ccccc2)[C@H](O)CNC2CCC(C(C)(C)C)CC2)cc(N2CCCC2=O)c1 (stereo partly specified)
CC(=O)Nc1ccc(C(=O)Nc2ccc(-c3cccc(-c4nc5ccccc5[nH]4)c3)cc2)cn1
Cc1cc2c(cc1C(F)(F)F)N(C(=O)Nc1cccc(C(=O)NC3CCN(Cc4ccccc4)CC3)c1)CC2
Fc1ccc2nc(-c3cccc(-c4cccc(CNCCc5ccncc5)c4)c3)[nH]c2c1
